Shiga toxin inh: A qHTS for Small Molecule Inhibitors of Shiga Toxin. inhibition, % at 38.7 µM. actives 9.2% (n = 290,000). Vero cells, Shiga toxin protein synthesis inhibition reporter; in the data active = inhibition mostly above about 28%, no sharp cut-off; inactive = mostly below about 43%; also: 0% is about no effect
Pf growth 96h: Primary qHTS for delayed death inhibitors of the malarial parasite plastid, 96 hour incubation | Potency, µM (highest dose often 28.7 µM), without a hit: top-dose activity change, negative = inhibition, most hits filed as inhibitors | actives 6.9% (n = 320,000) | AID 504834, 2011 | P. falciparum luciferase reporter growth, 96 h; also: potency is read from the fitted curve at half-maximal effect; % is scaled to controls: 0 for no effect and ±100 for the full control effect
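Erythrocytes infected with luciferase-expressing P. falciparum were dispensed at 2% hematocrit and 0.05% parasitemia (final), then incubated with compounds 96 hours at 37 C in 5% CO2. Luminescence after detection reagent addition reported growth.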
Cycloheximide cs: Cycloheximide Counterscreen for Small Molecule Inhibitors of Shiga Toxin | actives 12% (n = 300,000) | cell reporter, cycloheximide protein synthesis inhibition counterscreen | max response, %; in the data active = max response mostly above about 13%, no sharp cut-off; inactive = mostly below about 14%; also: read at 38.3 µM for the half of the compounds with a filed dose; 0% is about no effect
SARS PLP yeast: qHTS of Yeast-based Assay for SARS-CoV PLP; S. cerevisiae expressing SARS-CoV PLpro, growth rescue; Potency, µM (top dose mostly 32.9 µM), without a hit: top-dose activity, positive = growth rescue, usual class: activators; actives 0.19% (n = 330,000); AID 485353, 2010; calls by dose curve; also: potency is read from the fitted curve at half-maximal effect; 0% is about no effect; nearly all actives have a fitted effect of over 55% in size
Pf growth 48h: Primary qHTS for delayed death inhibitors of the malarial parasite plastid, 48 hour incubation; P. falciparum luciferase growth in erythrocytes, 48 h; Potency, µM (series often up to 28.7 µM), for the others: top-dose activity change, negative = inhibition, actives largely listed as inhibitors; actives 5.9% (n = 310,000); also: potency is read from the fitted curve at half-maximal effect; % is scaled to controls: 0 for no effect and ±100 for the full control effect
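Luciferase-expressing parasites in RBCs, 2% Hct / 0.1% parasitemia final; RPMI 1640 + 0.5% Albumax; 37 C, 5% CO2, one generation; luminescence read-out, lower signal = inhibition.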
AMA1 RON2 block: qHTS for Inhibitors of AMA1-RON; Towards Development of Antimalarial Drug Lead: Primary Screen; Plasmodium falciparum AMA1 (3D7) - RON2 peptide interaction; AlphaScreen AMA1-biotinylated RON2 peptide binding; Potency, µM (series often up to 58.2 µM), for inactives: at the top dose activity change, negative = inhibition, most hits filed as inhibitors; actives 0.2% (n = 360,000); AID 720542, 2013;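 also: potency is read from the fitted curve at half-maximal effect; 0% = vehicle wells and -100% = peptide control; nearly all actives have a fitted effect of over 45% in size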
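AMA1 (3D7) with his tag at 25 nM final met compounds first, then biotinylated RON2 peptide at 25 nM; detection used donor plus acceptor beads, 10 µg/mL apiece, read by AlphaScreen after 30 min at room temperature.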
* marks the source's active call; other numbers are inactive results. Shown are actives, neighbours in structure and some others; about 19% of the full set was active somewhere. Unless noted, calls follow the shape of the dose curve; as a rule, active = well fitted curve in the direction sought with a large enough effect; inconclusive = small, poorly fitted or top-dose-only effect, or another doubt; inactive = no such curve, though single readings can be large; an effect the other way counts as inactive or inconclusive.

How did CN(C(=O)CSCC(=O)O)C1CCCCC1 do in these assays?
Shiga toxin inh: 10.0; Pf growth 96h: 38.0%; Cycloheximide cs: 5.4; SARS PLP yeast: 4.4%; Pf growth 48h: -3.8%; AMA1 RON2 block: 7.9%

What do the screens show for `COc1cccc(C(=O)NCCn2ccc3ccccc32)c1`?
Shiga toxin inh: 45.3*; Pf growth 96h: 117.0%; Cycloheximide cs: 24.8*; SARS PLP yeast: -10.3%; Pf growth 48h: 0.0%; AMA1 RON2 block: -1.2%

Results for Cc1cccc(OCC(=O)N(Cc2ccco2)C2CCS(=O)(=O)C2)c1C (stereo not drawn) ?
Shiga toxin inh: -8.3; Pf growth 96h: -4.2%; Cycloheximide cs: -2.5; SARS PLP yeast: 0.7%; Pf growth 48h: 14.8%; AMA1 RON2 block: 0.0%

How did COc1ccc(N/C(C)=C/C(=S)Nc2ccccc2)cc1 do in these assays?
Shiga toxin inh: 42.6*; Pf growth 96h: 40.8%; Cycloheximide cs: 32.1*; SARS PLP yeast: -16.5%; Pf growth 48h: 44.6%; AMA1 RON2 block: 32.6%

What do the screens show for `CC(O)CN(C)CC/C=C1/c2ccccc2CSc2ccccc21` (stereo not drawn)?
Shiga toxin inh: -26.8; Pf growth 96h: inconclusive; Cycloheximide cs: -3.6; SARS PLP yeast: -12.5%; Pf growth 48h: inconclusive; AMA1 RON2 block: 0.5%

How did CCOC(=O)[C@H]1[C@H]2COc3ccccc3[C@@H]2N2C(=O)c3cc(OC)ccc3NC(=O)[C@@]12C do in these assays?
Pf growth 96h: inconclusive; SARS PLP yeast: 1.9%; Pf growth 48h: 5.22µM*; AMA1 RON2 block: -2.9%

Results for Cc1cc(=O)[nH]c2c(C)cc(S(=O)(=O)N3CCCCC3)cc12 ?
Shiga toxin inh: 3.0; Pf growth 96h: 13.1µM*; Cycloheximide cs: 1.0; SARS PLP yeast: -4.8%; Pf growth 48h: -6.2%; AMA1 RON2 block: -12.3%

Results for COc1ccc(C(=O)Nc2c(Cl)cc(Cl)cc2C(=O)N2CCOCC2)cc1 ?
Shiga toxin inh: -6.6; Pf growth 96h: 2.6%; Cycloheximide cs: -2.2; SARS PLP yeast: 1.6%; Pf growth 48h: 13.8%; AMA1 RON2 block: -1.9%

Results for Cc1cc2ncc(-c3cccc(Cl)c3)cn2n1 ?
Shiga toxin inh: 75.5*; Pf growth 96h: 127.7%; Cycloheximide cs: 47.6*; SARS PLP yeast: 2.8%; Pf growth 48h: inactive; AMA1 RON2 block: 0.4%

What do the screens show for `O[C@@H](c1cc(C(F)(F)F)nc2c(C(F)(F)F)cccc12)[C@H]1CCCCN1`?
Pf growth 96h: 0.0147µM*; SARS PLP yeast: -6.2%; Pf growth 48h: 0.0329µM*; AMA1 RON2 block: 0.6%

How did Cc1cc(Cl)c2oc(C(=O)N(C)C3CCOC3)c(C)c2c1 (stereo not drawn) do in these assays?
Shiga toxin inh: 54.5*; Pf growth 96h: 12.9%; Cycloheximide cs: 35.9*; SARS PLP yeast: -15.5%; Pf growth 48h: 37.0%; AMA1 RON2 block: 0.0%

Results for CCOc1ccc(-c2nnc(NC(=O)COc3ccccc3F)o2)cc1 ?
AMA1 RON2 block: 15.3%

How did Cc1ccc(NC(=O)C(=O)NCCOc2ccc(Cl)cc2)c(C)c1 do in these assays?
Shiga toxin inh: -8.9; Pf growth 96h: inconclusive; Cycloheximide cs: -2.1; SARS PLP yeast: -1.1%; Pf growth 48h: -3.1%; AMA1 RON2 block: -3.5%

What do the screens show for `c1ccc(-c2cn3c(n2)SCC3)cc1`?
Shiga toxin inh: 50.0*; Pf growth 96h: 44.0%; Cycloheximide cs: 29.1*; SARS PLP yeast: 24.7%; Pf growth 48h: 51.4%; AMA1 RON2 block: 6.1%

What do the screens show for `CSc1cccc(NC(C)=O)c1`?
Shiga toxin inh: 5.7; Pf growth 96h: 13.2%; Cycloheximide cs: -1.2; SARS PLP yeast: 8.8%; Pf growth 48h: 1.7%; AMA1 RON2 block: -8.0%

What do the screens show for `Cc1ccc(C(=O)Nc2ccc(NC(=O)c3ccco3)c(C)c2)cc1`?
Shiga toxin inh: 49.0*; Pf growth 96h: 3.2%; Cycloheximide cs: 30.6*; SARS PLP yeast: 1.7%; Pf growth 48h: 77.0%; AMA1 RON2 block: 10.2%

Results for CC1CN=C(NCc2ccccc2)S1 (stereo not drawn) ?
Shiga toxin inh: 21.1; Pf growth 96h: inconclusive; Cycloheximide cs: 16.3*; SARS PLP yeast: 3.3%; Pf growth 48h: 3.5%; AMA1 RON2 block: 16.5%

What do the screens show for `COc1ccc(C2NCCc3c2[nH]c2ccccc32)cc1COc1ccc(F)cc1` (stereo not drawn)?
Shiga toxin inh: -23.0; Pf growth 96h: inconclusive; Cycloheximide cs: -10.8; SARS PLP yeast: -3.9%; Pf growth 48h: inconclusive; AMA1 RON2 block: -5.6%

Results for CN(C)S(=O)(=O)n1cc(/C=C(\NC(=O)c2ccccc2F)C(=O)N2CCCCC2)c2ccccc21 ?
AMA1 RON2 block: -5.4%

Results for COc1ccccc1CCc1nnc(CCC(=O)NC(C)Cn2nc(C)cc2C)o1 (stereo not drawn) ?
Shiga toxin inh: -12.7; Pf growth 96h: 8.0%; Cycloheximide cs: 0.9; SARS PLP yeast: -0.2%; Pf growth 48h: 9.0%; AMA1 RON2 block: 0.5%

Results for CC(=O)Nc1ccccc1OCc1cnc(Cl)s1 ?
Shiga toxin inh: 6.9; Pf growth 96h: -23.5%; Cycloheximide cs: 1.0; SARS PLP yeast: 0.5%; Pf growth 48h: 0.4%; AMA1 RON2 block: 3.6%

Results for Cc1ccc(-c2nc(CS(=O)(=O)CC(=O)N3CCc4ccccc4C3)c(C)o2)cc1 ?
Shiga toxin inh: 1.3; Pf growth 96h: 13.1µM*; Cycloheximide cs: -2.2; SARS PLP yeast: -9.0%; Pf growth 48h: -18.1%; AMA1 RON2 block: -4.1%

How did O=[N+]([O-])c1ccc(NCc2ccccc2)nc1 do in these assays?
Shiga toxin inh: 56.5*; Pf growth 96h: -4.8%; Cycloheximide cs: 54.6*; SARS PLP yeast: -6.5%; Pf growth 48h: 72.9%; AMA1 RON2 block: -4.1%

What do the screens show for `COc1ccc(OCc2cc(C(=O)N3C[C@H]4CC[C@H]3C4)no2)c(Cl)c1`?
Shiga toxin inh: 88.4*; Pf growth 96h: 3.9%; Cycloheximide cs: 36.0*; Pf growth 48h: 43.1%; AMA1 RON2 block: 7.8%

What do the screens show for `N#C/C(=N\Nc1ccccc1F)C(=N)N1CCCCC1`?
Shiga toxin inh: 114.2*; Pf growth 96h: 426.7%; Cycloheximide cs: 51.0*; SARS PLP yeast: -7.4%; Pf growth 48h: 455.3%; AMA1 RON2 block: 8.2%

Results for c1ccc(-c2cnc(-c3cccnc3)o2)cc1 ?
Shiga toxin inh: 59.0; Pf growth 96h: 74.6%; Cycloheximide cs: 49.4*; SARS PLP yeast: 6.2%; Pf growth 48h: 12.1%; AMA1 RON2 block: -5.3%

Results for CN(C)c1ccccc1 ?
AMA1 RON2 block: 10.2%

How did O=C(c1ccco1)N1CCN(C2CN(C3CCCCC3)S(=O)(=O)C2)CC1 (stereo not drawn) do in these assays?
AMA1 RON2 block: -3.3%
